DTT redox prof: compounds producing H2O2 with reducing agent – biochemical, NIH compound library profiling, artefact control for MLSCN library redox annotation, primary screen | actives 0.03% (n = 200,000) | AID 878 | DTT-dependent redox cycling H2O2, phenol red/HRP absorbance; 100% = 100 µM peroxide control, 0% = buffer | activation, % at 10 µM;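 active = activation of at least 50% relative to the plate's high and low controls in the primary single-dose screen; inactive = activation below 50%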;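 also: compound incubated with DTT at 0.8 mM final as the reducing agent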
S1P4 agonist: human S1P4 receptor agonism; O95977; S1P4-expressing cell line, agonist reporter assay; activation, % at 4.98 µM; actives 0.35% (n = 220,000); in the data active = activation above about 11%;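 also: 0% = DMSO vehicle and 100% = reference agonist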
S1P3 antag: blocks the human S1P3 receptor | CHO S1P3 NFAT-BLA reporter, FRET fluorescence, antagonist mode | inhibition, % at 4.98 µM | actives 0.27% (n = 170,000);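 active = inhibition above the plate cutoff, the mean inhibition of test wells on that plate plus 3 SD, cut at about 28% in these data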;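 also: cells challenged with S1P at its EC80 of 0.8 µM; blue over green emission ratio from cleaved BLA substrate after 4 h stimulation; 0% = S1P-stimulated wells and 100% = unstimulated DMSO-only wells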
Target sequence (Q99500 whole entry, looked up): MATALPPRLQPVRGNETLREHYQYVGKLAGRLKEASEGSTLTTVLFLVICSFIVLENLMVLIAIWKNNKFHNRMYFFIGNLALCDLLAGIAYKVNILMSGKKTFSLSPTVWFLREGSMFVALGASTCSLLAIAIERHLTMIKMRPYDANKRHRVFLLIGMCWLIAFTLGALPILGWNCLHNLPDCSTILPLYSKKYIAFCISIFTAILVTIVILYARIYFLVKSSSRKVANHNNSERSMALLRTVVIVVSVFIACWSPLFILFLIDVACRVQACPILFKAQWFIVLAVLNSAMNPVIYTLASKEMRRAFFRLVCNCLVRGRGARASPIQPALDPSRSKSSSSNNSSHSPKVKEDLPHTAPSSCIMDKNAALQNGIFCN
S1P4 antagonist: antagonists of human S1P4 receptor | S1P4-expressing cells, antagonist mode, reporter read-out | inhibition, % at 4.98 µM | actives 0.26% (n = 220,000); in the data active = inhibition above about 29%;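 also: 0% = wells stimulated with agonist and 100% = vehicle wells without agonist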
p97 ATPase inh: inhibitors of human p97 ATPase; P55072; recombinant p97 ATPase, Kinase-Glo ATP luminescence, 3 h; inhibition, % at 8 µM; actives 0.42% (n = 220,000); in the data active = inhibition above about 15%;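 also: 0% = DMSO vehicle and 100% = wells lacking enzyme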
SUMO HTRF inh: SUMOylation inhibition; inhibition, % at 35 µM; HTRF SUMOylation assay, SAE1/SAE2 + UBC9, in vitro; AID 2006; actives 0.36% (n = 290,000); P63279; in the data active = inhibition above about 50%, passing the limit was not always enough
Target sequence (P63279 whole entry, looked up): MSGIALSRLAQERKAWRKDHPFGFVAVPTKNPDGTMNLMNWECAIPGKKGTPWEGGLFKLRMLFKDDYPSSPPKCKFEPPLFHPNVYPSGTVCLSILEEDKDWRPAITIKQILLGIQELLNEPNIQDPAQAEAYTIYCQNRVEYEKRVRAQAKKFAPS
* marks the source's active call; other numbers are inactive results; . = no result shown. Sampled rows, rich in hits. Any-hit rate of the full collection: about 1.1%.

SMILES | DTT redox prof | S1P4 agonist | S1P3 antag | S1P4 antagonist | p97 ATPase inh | SUMO HTRF inh
Cn1cc([N+](=O)[O-])c(C(=O)Nc2nc(-c3ccc(Cl)cc3)cs2)n1 | 0 | -6 | . | 26 | -3 | 39
CC1=C(C#N)C(=O)N(C2CCS(=O)(=O)C2)C(=O)/C1=C\c1ccco1 (configuration not stated) | . | -1 | 4 | -6 | 34* | 90*
CCOc1ccc(NC(=O)CC2C(=O)N(c3ccccc3)C(=O)N2Cc2ccco2)cc1 (configuration not stated) | -1 | 0 | 16 | -1 | 2 | 5
O=C(CCc1ccccc1)NNC(=O)Nc1ccc(F)c(Cl)c1 | . | . | . | . | . | 9
CNc1nc(OC)nc(N2CCOCC2)n1 | 0 | 3 | 66* | -6 | -1 | -4
CC1=NN(c2ccc(S(=O)(=O)O)cc2C)C(=O)C1 | -1 | -1 | -15 | 13 | 6 | 84*
CC(=O)OCCCNc1cc(SCc2ccco2)c2nonc2c1[N+](=O)[O-] | 1 | 0 | -1 | -17 | 3 | 93
CC(=O)Nc1ccc2nc(NC(=O)CCc3ccccc3)sc2c1 | -2 | -1 | 9 | -11 | -2 | 5
S=C(Nc1ccc2nccnc2c1)N1CCOCC1 | 0 | 1 | 4 | -21 | 0 | 89*
CCCCCCn1c(COc2ccccc2F)nnc1SCC(=O)c1c(N)n(C)c(=O)n(C)c1=O | 0 | 1 | 16 | -14 | 5 | 6
O=C(O)c1cc2cccc(S(=O)(=O)N3CCOCC3)c2cc1O | 2 | 1 | . | 3 | 4 | 52*
Cc1ccccc1CCN(C(=O)c1csnn1)C(C(=O)NC1CCCC1)c1ccncc1 (configuration not stated) | . | . | . | . | . | 8
CCCNc1c(NC(=O)c2cccs2)c(=O)oc2ccccc12 | . | . | . | . | . | -2
CCOC(=O)/C=C(\C)Sc1cc(O)c2ccccc2c1O | . | 2 | 0 | -4 | 36* | 74*
COc1c(C)oc2cc(O)ccc2c1=O | -1 | 1 | -22 | -6 | -5 | 50*
CCOC(=O)N1CCN(S(=O)(=O)/C=C/c2ccccc2)CC1 | 2 | 2 | 13 | -5 | -2 | -14
CCC(C)(C)n1nnnc1C(c1cc2cc(C)cc(C)c2[nH]c1=O)N1CCN(Cc2ccc3c(c2)OCO3)CC1 (configuration not stated) | 0 | -4 | . | -3 | 2 | 5
Cc1ccc(C(=O)Nc2sc3c(c2C(=O)NCc2ccco2)CCCC3)cc1 | 1 | 0 | . | 4 | 2 | 73*
COc1cccc(NC(=O)Nc2nnc(-c3ccccc3SCc3ccccc3)s2)c1 | -1 | -3 | . | -4 | -3 | 55*
Cn1cccc1CC(=O)N/N=C/C=C/c1ccco1 | 0 | 1 | 7 | -1 | 5 | 80*
O=C(NNc1cc(N2CCOCC2)nc(N2CCOCC2)n1)c1ccc(Cl)cc1Cl | 0 | 1 | -26 | -22 | 5 | 86*
COc1ccc2c(c1)c(=O)oc1c(C)c(OCc3ccc(C(=O)O)cc3)ccc12 | . | . | . | . | . | 55*
Cc1ccccc1OCc1ccc(C(=O)N2CC(C)OC(C)C2)o1 (configuration not stated) | . | . | . | . | . | 21
O=C(CCN1CCN(c2ccccc2)CC1)N/N=C/c1ccc(O)c(O)c1O | -1 | 0 | 9 | -3 | 10 | 76*
Cc1ccc(/C=C/C(=O)Nc2nc3ccccc3[nH]2)cc1 | 1 | 3 | -11 | -21 | 6 | 46
SMILES | DTT redox prof | S1P4 agonist | S1P3 antag | S1P4 antagonist | p97 ATPase inh | SUMO HTRF inh
Cc1cc(C(=O)CSc2nc(N)cc(N)n2)c(C)n1C1CC1 | 0 | -1 | -4 | -17 | 10 | 51*
CCS(=O)(=O)C1=NN2C(=N)/C(=C\c3ccc(SCc4ccco4)o3)C(=O)N=C2S1 | 0 | 0 | 7 | -13 | 10 | 62*
O=C(N/N=C\C=C\c1ccc([N+](=O)[O-])o1)c1cccs1 | . | . | . | . | . | 51*
O=[N+]([O-])c1cc(C2Nc3cccc4cccc(c34)N2)ccc1Cl | 2 | 1 | -10 | -11 | 0 | 59*
O=C(COC(=O)c1ccc(S(=O)(=O)Nc2ccccc2)cc1)NCCC1=CCCCC1 | 1 | 10 | 0 | -9 | -1 | -15
O=C(O)COc1ccc(/C=N/NC(=O)c2ccc(-c3csc(Nc4ccc(Cl)cc4)n3)cc2)cc1 | . | 0 | 1 | -14 | -13 | 86*
O=C(Nc1ccc(Br)cc1)c1ccc(N2C(=O)C3CC=C(Cl)CC3C2=O)cc1 (configuration not stated) | 0 | 2 | . | -16 | 3 | 53*
CC1C(c2ccccc2)N(C)C(c2ccccc2)C(C)C1(O)C#Cc1ccccc1 (configuration not stated) | 0 | 40* | 4 | -12 | -4 | -31
CCCCCC1CC(CC#CCN2CCOCC2)C(=O)O1 (configuration not stated) | 1 | 0 | . | -7 | 6 | 22
CN1C(=O)/C(=C/c2coc3ccc(O)cc3c2=O)SC1=S | . | 0 | -11 | 8 | 2 | 24
CCN(CC)c1nc(SCC(=O)O)nc(N(CC)CC)n1 | 1 | 1 | 27 | -17 | 15* | 8
Cc1ccc(S(=O)(=O)c2c(N)n(-c3ccccc3)c3nc4ccccc4nc23)cc1 | 0 | 3 | 14 | -13 | 1 | 8
O=C(NCc1ccco1)c1cccn2c(=O)c3cc4ccccc4cc3nc12 | 2 | -3 | . | 1 | 0 | 78*
O=C(COC(=O)c1ccccc1C(=O)c1ccc(Cl)c([N+](=O)[O-])c1)NC1CCCCCC1 | 0 | -3 | . | 20 | 2 | 6
CN(C)c1ccc(N2C(=O)CSC2=S)cc1 | -1 | 1 | -13 | -12 | 9 | 73*
C=CCn1c(CSc2ccccc2[N+](=O)[O-])n[nH]c1=S | . | . | . | . | . | 42
O=C(N/N=C/C=C/c1ccccc1[N+](=O)[O-])c1cccs1 | 1 | -2 | -2 | -7 | 0 | -8
COc1ccc(C(=O)Nc2ccc(-c3nnn(CC(=O)NCc4ccco4)n3)cc2)cc1 | . | 0 | 1 | -3 | -8 | 61*
CSC1=NSC2=NC(=O)/C(=C\c3coc4ccccc4c3=O)C(=N)N12 | 0 | 2 | 7 | 0 | 9 | -4
CC1CCCCC1NC(=O)COC(=O)c1c2c(nc3ccccc13)/C(=C/c1ccco1)CC2 (configuration not stated) | 0 | 0 | 5 | 12 | 2 | 65*
Cc1ccc(S(=O)(=O)N(CC(=O)N/N=C/c2cccc(C)c2)c2cccc3cccnc23)cc1 | -2 | -2 | . | -22 | 4 | 3

High-throughput results deposited in PubChem BioAssay by several laboratories.
